Source: PubChem BioAssay AID651744 (Broad Institute, 2012)
About 3,100 (55%) of roughly 5,600 compounds were called active. Not shown: some 3% with an inconclusive outcome. So high a share suggests a set chosen from earlier hits. A selection follows. Values without a mark were called inactive.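 Rule for the calls: active = mean loss of cell viability signal at or above a set limit, and enough replicates individually reaching it; inconclusive = meets only the mean limit or only the replicate share; inactive = meets neither condition.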

experiment: viability loss of mouse 3T3 cells – cell-based, cherry-pick, single point, set 2, cytotoxicity control, confirmation (AID 651744); details: NIH/3T3 viability, CellTiter-Glo ATP luminescence, 90 h; at 24.9 µM; stronger effect = higher value;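 note: 0% = median of neutral control wells and 100% = median of positive control wells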

SMILES	inhibition
Cc1ccc(S(=O)(=O)N(C)C[C@@H]2Oc3ncc(-c4cc5ccccc5o4)cc3C(=O)N([C@H](C)CO)C[C@@H]2C)cc1	14.8%
CN(C)CC#Cc1ccc([C@H]2[C@H]3CN(S(=O)(=O)c4ccccc4F)CCCCN3[C@H]2CO)cc1	18.4%
C[C@H](CO)N1C[C@H](C)[C@@H](CN(C)S(=O)(=O)c2ccccc2)Oc2ncc(C#Cc3ccccc3F)cc2C1=O	69.9% (active)
C/C=C/c1ccc([C@H]2[C@H]3CN(S(=O)(=O)c4ccccc4)CCCCN3[C@H]2CO)cc1	87.7% (active)
CCC(=O)N1CC[C@@H]2[C@@H](CO)N(C)c3ccc(-c4cccc(OC)c4)cc3[C@@H]21	-5.88%
CCCN(C)C[C@H]1Oc2cc(C#CC3CCCC3)ccc2S(=O)(=O)N([C@H](C)CO)C[C@@H]1C	105% (active)
O=S(=O)(Cc1ccccc1)N1CCCCN2[C@@H](CO)[C@@H](c3ccc(-c4ccc(F)cc4)cc3)[C@@H]2C1	105% (active)
CC(C)CC#Cc1ccc2c(c1)O[C@H](CN(C)Cc1ccccc1F)[C@@H](C)CN([C@@H](C)CO)S2(=O)=O	105% (active)
COc1ccc(S(=O)(=O)N2CCCCN3[C@H](CO)[C@@H](c4ccc(C#CC(C)C)cc4)[C@H]3C2)cc1	105% (active)
Cc1cccc(-c2ccc([C@@H]3[C@H](CO)N4CCCCN(C(=O)c5ccc6c(c5)OCO6)C[C@@H]34)cc2)c1	105% (active)
C[C@H](CO)N1C[C@H](C)[C@H](CN(C)Cc2ccc(C(F)(F)F)cc2)OCCCC[C@H](C)Oc2ccc(NS(=O)(=O)c3ccc(Cl)cc3)cc2C1=O	105% (active)
C[C@@H]1CN([C@H](C)CO)C(=O)c2cc(C#CC3CCCCC3)cnc2O[C@@H]1CN(C)C(=O)NC1CCCC1	75.6% (active)
Cc1ccc(-c2ccc([C@H]3[C@H](CO)N4CCCCN(Cc5cncnc5)C[C@@H]34)cc2)cc1	64.8% (active)
C[C@@H]1CN([C@@H](C)CO)S(=O)(=O)c2ccc(C#Cc3ccccc3)cc2O[C@@H]1CN(C)C(=O)Nc1ccccc1	49.1% (active)
C[C@@H]1CN([C@@H](C)CO)C(=O)CCCn2cc(nn2)CO[C@@H]1CN(C)S(=O)(=O)c1ccccc1F	-3.5%
C[C@@H]1CN([C@H](C)CO)S(=O)(=O)c2ccc(C#Cc3ccncc3)cc2O[C@@H]1CN(C)S(=O)(=O)c1ccc(F)cc1	27.4% (active)
C[C@@H]1CCCCO[C@H](CN(C)Cc2ccc(Cl)c(Cl)c2)[C@H](C)CN([C@@H](C)CO)C(=O)c2cc(NC(=O)C3CCCCC3)ccc2O1	50.7% (active)
O=S(=O)(c1ccccc1)N1CC[C@@H]2[C@@H](CO)Nc3ccc(C#Cc4cccc(F)c4)cc3[C@@H]21	52.5% (active)
